From PubChem BioAssay AID720519 (National Center for Advancing Translational Sciences (NCATS), 2013)
Records with an inconclusive call do not appear. Calls come from the whole dose curve; as a rule, active = well fitted activation curve with a large enough effect; inconclusive = small, poorly fitted or top-dose-only effect; inactive = flat fitted curve, though single readings scatter.

experiment: qHTS for Inhibitors of Cell Surface uPA Generation: Confirmatory Assay for Cherry-picked Compounds; details: cell surface uPA activity generation, qHTS confirmation; series mostly up to 115 µM; inhibition: at the top concentration; note: 0% is about no effect
How it was run: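 RAW 264.7 cells at 4000/well, incubated overnight, then treated with compounds. After 24 h at 37 C, viability was read by ATPlite luminescence. An increase in signal indicates blocked uPA-dependent LF entry.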

inhibition, inactive:
O=C(CSc1ccc([N+](=O)[O-])cn1)Nc1nccs1 -1.37%
O=C(CSc1nnnn1-c1cccc(F)c1)Nc1nc2ccccc2s1 0.878%
COc1ccccc1C(=O)NCCC(=O)NCC(c1ccc(F)cc1)N1CCOCC1 (centres undefined) -2.36%
COc1ccc(C(=O)NC(=S)Nc2ccc(NC(=O)c3ccco3)cc2)cc1[N+](=O)[O-] 0.844%
CC(O)[C@H]1CNC(=O)C(=O)N1CCc1cccc(F)c1 (some centres undefined) 0.53%
Cc1ccc(/C=N/NC(=O)c2ccc3nc[nH]c3c2)s1 -2.96%
COc1cc(CN2CCNC(=O)C2CC(=O)NCCCC2CCCC2)cc(OC)c1 (centres undefined) -3.3%
Cc1ccc2cc(C=O)c(Cl)nc2c1 -1.38%
Cc1ccccc1C(=O)NCC(=O)Nc1ccc(C)c(S(=O)(=O)N2CCCCCC2)c1 -3.15%
O=C(C[C@H]1C[C@H](C(=O)N2CCOCC2)[C@@]2(CCC3CCCC3)c3[nH]c4cc(-c5ccco5)ccc4c3CCN2C1=O)NCc1cccc(C(F)(F)F)c1 -1.11%
Cc1nc2ccc(Br)cn2c1C(=O)N/N=C\c1ccccc1Cl 0.471%
NC(=O)c1ccccc1NC(=O)CC12CC3CC(CC(C3)C1)C2 -2.57%
O=S(=O)(NCC(c1cccnc1)N1CCOCC1)c1ccccc1 (centres undefined) -1.68%
COc1ccc2nc(SC(C)C(=O)NC3(C#N)CCCCC3)[nH]c2c1 (centres undefined) -2.91%
O=C(COc1ccc(C(=S)N2CCOCC2)cc1)N1CCOCC1 -1.16%
CCOc1cc(/C=N/Nc2cc(C)nc3ccc(C)cc23)ccc1O -1.72%
OC(COc1ccc(Br)cc1)CN1CCN(c2ccccc2)CC1 (centres undefined) -0.285%
CC1CCC(NC(=O)c2nn(C)c3c2CS(=O)(=O)c2ccccc2-3)CC1 (centres undefined) -2.66%
COc1cccc(NC(=O)N2C3CCCC2CC(NC(C)=O)C3)c1 (centres undefined) 0.143%
COC(=O)c1ccc(N2CCN(c3ccccc3)CC2)c(NC(=O)C2CC2)c1 -2.04%
CN(CCCNC(=O)Cn1cccc1C(=O)c1ccccc1)C1CCCCC1 -3.4%
O=C(O)c1cc(N=Nc2c(O)[nH]c3ccc([N+](=O)[O-])cc23)ccc1Cl -0.969%
C/C(=N\NC(=O)c1ccccc1)c1c(C)[nH]n(-c2ccccc2)c1=O -3.44%
COCCN(C(=O)CSc1nnc(-c2ccncc2)n1C)c1c(N)n(CC(C)C)c(=O)[nH]c1=O -1.56%
CC(=O)Oc1ccc(OC(C)=O)c(SCCCCCCl)c1 -3.76%
O=C(O)COc1ccccc1/C=N/NC(=O)CNC(=O)c1ccco1 1.84%
C#CCOCCOCCOCCNc1nc(N2CCOCC2)nc(N2CCN(C(=O)[C@H](CCC(=O)O)n3cc([C@@H](N)CCCCN)nn3)CC2)n1 -2.85%
CC(=O)Nc1nc2ccccc2[nH]1 -0.707%
CCOC(=O)CC(=O)CSc1nc2c(C)c(C)ccc2cc1C 0.709%
CC(C)NC(=O)CN1CCC(c2nc3ccccc3[nH]2)CC1 -0.869%
O=S(=O)(/N=C(/c1ccccc1)N1CCOCC1)c1ccc(F)cc1F -0.111%
O=C(CSc1ccc(Cl)cc1)N1CCCC1 -2.87%
Cc1cc2c(cc1S(=O)(=O)Nc1ccc(F)cc1)n(C)c(=O)c(=O)n2C -1.34%
Cc1cnc(CNC(=O)CC2C(=O)NCCN2Cc2ccccc2C(F)(F)F)cn1 (centres undefined) -0.319%
CC(C)c1ccc(C2/C(=C(\O)c3ccc4c(c3)OCCO4)C(=O)C(=O)N2CCN2CCOCC2)cc1 (centres undefined) -0.762%
CCc1ccc(NCc2nc(-c3ccccc3)no2)cc1 -0.825%
Cc1ccc(Nc2nc(Cl)c(C=O)s2)cc1 -3.05%
COCCOC(=O)C1=C(C)NC(=O)NC1c1cccc2ccccc12 (centres undefined) 1.45%
CCc1nnc(NC(=O)CSc2nnnn2-c2cccc(C(C)=O)c2)s1 -1.2%
